Experiment in all cases: DAPPL (digital affinity profiling via proximity ligation, sequencing); 10 mM Tris-HCl pH 7.5, 50 mM NaCl, 1 mM DTT, 4% glycerol, room temperature, 30 min; GST-TFs on glutathione beads, 16-mer random dsDNA library, 0.1% formaldehyde crosslink after washing; high values mean tight binding
The target in one test is T1, FLI1 (Homo sapiens, UniProt Q01543 1-452).
T1 sequence: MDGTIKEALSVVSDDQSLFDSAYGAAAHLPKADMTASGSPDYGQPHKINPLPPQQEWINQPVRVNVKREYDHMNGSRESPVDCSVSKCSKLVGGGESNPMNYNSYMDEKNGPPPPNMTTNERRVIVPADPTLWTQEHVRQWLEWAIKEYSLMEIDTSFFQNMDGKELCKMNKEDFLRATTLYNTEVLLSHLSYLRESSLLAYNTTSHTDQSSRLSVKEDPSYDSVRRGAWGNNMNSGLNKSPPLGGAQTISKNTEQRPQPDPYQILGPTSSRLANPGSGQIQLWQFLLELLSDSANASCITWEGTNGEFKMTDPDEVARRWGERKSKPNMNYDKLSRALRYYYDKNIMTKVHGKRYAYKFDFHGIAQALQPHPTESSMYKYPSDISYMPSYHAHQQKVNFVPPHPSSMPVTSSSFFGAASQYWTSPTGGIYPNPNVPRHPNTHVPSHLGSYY
The conditions noted are these: protein: recombinant; tags: N-terminal GST; dsDNA, one strand shown. Put shortly:
(§1)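 Pools of DNA-barcoded human transcription factors, expressed in yeast as GST fusions on glutathione beads and combined with a tag-only sample, were incubated with 200 nmole of a 16-mer random double-stranded DNA library. Incubation took 30 min at room temperature in Tris/NaCl/DTT/glycerol buffer and was followed by washing, 0.1% formaldehyde crosslinking, proximity ligation (BsaI/T4 ligase, 1 h, 37 °C), PCR amplification and sequencing on an Illumina NextSeq500. Binding signal is the ratio of a hexamer's read frequency for a factor to its frequency for the tag-only sample.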

For a further test, the target named is T2, ELK1 (Homo sapiens, UniProt P19419 1-428).
T2 sequence: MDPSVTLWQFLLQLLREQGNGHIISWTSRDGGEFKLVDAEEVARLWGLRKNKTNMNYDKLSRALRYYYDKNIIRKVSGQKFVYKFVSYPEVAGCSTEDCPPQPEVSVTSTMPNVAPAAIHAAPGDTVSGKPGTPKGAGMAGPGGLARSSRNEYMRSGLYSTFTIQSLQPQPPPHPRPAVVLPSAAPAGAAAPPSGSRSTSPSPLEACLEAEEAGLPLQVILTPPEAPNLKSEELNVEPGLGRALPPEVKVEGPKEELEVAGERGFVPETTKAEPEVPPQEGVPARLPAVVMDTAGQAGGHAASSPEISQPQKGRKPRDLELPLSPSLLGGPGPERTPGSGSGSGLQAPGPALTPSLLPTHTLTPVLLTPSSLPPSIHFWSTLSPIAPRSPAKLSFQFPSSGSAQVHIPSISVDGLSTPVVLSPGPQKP
The conditions noted are these: protein: recombinant; tags: N-terminal GST; dsDNA, one strand shown. In short, it runs like this: as §1

A further test addresses T3, GABPA (Homo sapiens, UniProt Q06546 1-454).
T3 sequence: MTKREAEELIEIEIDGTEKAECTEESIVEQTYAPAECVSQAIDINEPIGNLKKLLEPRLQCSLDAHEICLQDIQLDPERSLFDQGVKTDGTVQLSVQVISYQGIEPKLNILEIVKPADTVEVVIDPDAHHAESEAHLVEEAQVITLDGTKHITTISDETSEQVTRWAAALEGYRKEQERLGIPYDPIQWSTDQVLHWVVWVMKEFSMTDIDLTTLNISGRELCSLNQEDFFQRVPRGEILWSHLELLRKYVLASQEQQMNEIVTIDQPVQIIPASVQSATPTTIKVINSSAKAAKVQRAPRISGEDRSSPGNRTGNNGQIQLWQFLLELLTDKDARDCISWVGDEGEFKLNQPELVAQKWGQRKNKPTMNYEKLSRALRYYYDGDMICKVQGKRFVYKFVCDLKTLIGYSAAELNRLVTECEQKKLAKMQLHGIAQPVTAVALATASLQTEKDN
To be noted: protein: recombinant; tags: N-terminal GST; dsDNA, one strand shown. In short, it runs like this:
as §1

The target of the next test is T4, ERG (Homo sapiens, UniProt P11308 1-479).
T4 sequence: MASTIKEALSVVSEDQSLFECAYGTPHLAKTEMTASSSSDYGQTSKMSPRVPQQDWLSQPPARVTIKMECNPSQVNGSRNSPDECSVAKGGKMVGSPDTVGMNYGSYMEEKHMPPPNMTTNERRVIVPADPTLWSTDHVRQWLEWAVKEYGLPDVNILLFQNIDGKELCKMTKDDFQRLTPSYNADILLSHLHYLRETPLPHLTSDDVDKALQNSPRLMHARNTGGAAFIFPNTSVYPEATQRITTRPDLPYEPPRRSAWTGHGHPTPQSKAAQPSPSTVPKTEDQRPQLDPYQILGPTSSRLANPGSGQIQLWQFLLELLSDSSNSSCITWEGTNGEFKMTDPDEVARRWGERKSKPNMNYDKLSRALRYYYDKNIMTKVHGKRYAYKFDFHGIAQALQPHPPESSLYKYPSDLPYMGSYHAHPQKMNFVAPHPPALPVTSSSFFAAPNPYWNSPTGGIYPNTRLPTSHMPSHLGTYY
To be noted: protein: recombinant; tags: N-terminal GST; dsDNA, one strand shown. In short, it runs like this: as §1

For another test, the target named is ELF1 (Homo sapiens, UniProt P32519 1-619). The conditions noted are these: protein: recombinant; tags: N-terminal GST; dsDNA, one strand shown. Put shortly:
as §1

A further test has as its target T5, EHF (Homo sapiens, UniProt Q9NZC4 1-300).
T5 sequence: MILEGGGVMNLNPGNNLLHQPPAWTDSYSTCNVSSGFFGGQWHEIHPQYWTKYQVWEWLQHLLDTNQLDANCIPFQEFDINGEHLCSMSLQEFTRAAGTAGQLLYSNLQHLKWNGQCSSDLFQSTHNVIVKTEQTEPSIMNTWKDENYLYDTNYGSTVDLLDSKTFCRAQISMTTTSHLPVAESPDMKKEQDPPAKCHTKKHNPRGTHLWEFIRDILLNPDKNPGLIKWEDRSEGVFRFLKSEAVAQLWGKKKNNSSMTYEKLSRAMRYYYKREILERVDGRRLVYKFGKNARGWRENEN
To be noted: protein: recombinant; tags: N-terminal GST; dsDNA, one strand shown. In short, it runs like this:
as §1

The next test addresses SPI1 (Homo sapiens, UniProt P17947 1-270). To be noted: protein: recombinant; tags: N-terminal GST; dsDNA, one strand shown. In short, it runs like this:
as §1

A further test has as its target SPIB (Homo sapiens, UniProt Q01892 1-262). To be noted: protein: recombinant; tags: N-terminal GST; dsDNA, one strand shown. In short, it runs like this: as §1
For the next test, the target named is T6, ELK3 (Homo sapiens, UniProt P41970 1-407).
T6 sequence: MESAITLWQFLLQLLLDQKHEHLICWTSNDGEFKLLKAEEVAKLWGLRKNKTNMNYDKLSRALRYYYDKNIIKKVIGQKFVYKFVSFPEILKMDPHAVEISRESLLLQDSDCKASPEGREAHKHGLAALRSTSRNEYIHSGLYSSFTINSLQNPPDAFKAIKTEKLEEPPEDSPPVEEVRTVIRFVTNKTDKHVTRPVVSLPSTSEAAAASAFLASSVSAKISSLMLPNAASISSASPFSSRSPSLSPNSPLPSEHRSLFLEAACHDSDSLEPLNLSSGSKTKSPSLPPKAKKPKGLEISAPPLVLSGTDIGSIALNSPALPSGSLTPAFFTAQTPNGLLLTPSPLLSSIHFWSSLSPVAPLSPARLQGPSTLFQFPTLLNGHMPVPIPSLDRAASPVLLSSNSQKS
To be noted: protein: recombinant; tags: N-terminal GST; dsDNA, one strand shown. Put shortly: as §1

A further test has as its target T7, FEV (Homo sapiens, UniProt Q99581 1-238).
T7 sequence: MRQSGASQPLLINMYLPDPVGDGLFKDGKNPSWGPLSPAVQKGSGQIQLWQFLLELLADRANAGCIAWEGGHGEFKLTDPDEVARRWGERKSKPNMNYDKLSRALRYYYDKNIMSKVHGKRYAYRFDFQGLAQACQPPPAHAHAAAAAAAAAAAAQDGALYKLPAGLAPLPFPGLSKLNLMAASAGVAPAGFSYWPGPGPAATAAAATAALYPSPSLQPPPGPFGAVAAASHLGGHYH
To be noted: protein: recombinant; tags: N-terminal GST; dsDNA, one strand shown. Put shortly:
as §1

Another test addresses ETV5 (Homo sapiens, UniProt P41161 1-510). To be noted: protein: recombinant; tags: N-terminal GST; dsDNA, one strand shown. In short, it runs like this:
as §1

A further test concerns the target HSF1 (Homo sapiens, UniProt Q00613 1-529). The conditions noted are these: protein: recombinant; tags: N-terminal GST; chain copies: 3; dsDNA, one strand shown. In short, it runs like this: as §1
Another test deals with T8, SPIC (Homo sapiens, UniProt Q8N5J4 1-248).
T8 sequence: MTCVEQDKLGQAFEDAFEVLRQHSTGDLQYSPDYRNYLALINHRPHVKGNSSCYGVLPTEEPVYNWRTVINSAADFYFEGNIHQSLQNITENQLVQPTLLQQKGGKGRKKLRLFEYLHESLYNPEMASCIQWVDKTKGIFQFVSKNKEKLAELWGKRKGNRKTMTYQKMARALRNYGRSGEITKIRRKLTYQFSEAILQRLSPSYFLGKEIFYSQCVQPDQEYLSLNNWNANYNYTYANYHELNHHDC
The conditions noted are these: protein: recombinant; tags: N-terminal GST; dsDNA, one strand shown. Put shortly:
as §1

Another test concerns the target ELF4 (Homo sapiens, UniProt Q99607 1-663). The conditions noted are these: protein: recombinant; tags: N-terminal GST; dsDNA, one strand shown. Put shortly:
as §1

In the next test the target is T9, ELK4 (Homo sapiens, UniProt P28324-2 1-405).
T9 sequence: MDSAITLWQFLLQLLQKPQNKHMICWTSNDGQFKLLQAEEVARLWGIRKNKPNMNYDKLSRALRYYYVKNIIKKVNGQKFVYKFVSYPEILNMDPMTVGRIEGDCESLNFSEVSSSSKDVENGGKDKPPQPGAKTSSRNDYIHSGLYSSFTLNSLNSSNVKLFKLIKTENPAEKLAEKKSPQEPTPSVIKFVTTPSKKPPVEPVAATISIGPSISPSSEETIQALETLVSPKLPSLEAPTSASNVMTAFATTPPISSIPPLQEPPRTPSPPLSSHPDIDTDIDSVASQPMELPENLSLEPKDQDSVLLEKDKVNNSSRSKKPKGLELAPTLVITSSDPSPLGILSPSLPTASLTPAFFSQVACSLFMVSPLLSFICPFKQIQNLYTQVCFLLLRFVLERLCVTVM
To be noted: protein: recombinant; tags: N-terminal GST; dsDNA, one strand shown. Put shortly:
as §1

A further test has as its target T10, ETV2 (Homo sapiens, UniProt O00321 1-342).
T10 sequence: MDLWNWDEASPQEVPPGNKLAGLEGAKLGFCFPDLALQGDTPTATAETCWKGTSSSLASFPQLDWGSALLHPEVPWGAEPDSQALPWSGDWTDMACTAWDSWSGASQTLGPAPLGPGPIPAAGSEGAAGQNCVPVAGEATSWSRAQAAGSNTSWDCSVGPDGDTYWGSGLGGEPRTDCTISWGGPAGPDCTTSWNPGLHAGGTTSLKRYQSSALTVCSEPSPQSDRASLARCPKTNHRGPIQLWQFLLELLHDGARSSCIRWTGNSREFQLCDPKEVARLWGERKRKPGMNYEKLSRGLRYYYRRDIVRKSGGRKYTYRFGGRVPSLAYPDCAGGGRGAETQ
The conditions noted are these: protein: recombinant; tags: N-terminal GST; dsDNA, one strand shown. Put shortly: as §1

The next test deals with T11, ELF3 (Homo sapiens, UniProt P78545 1-371).
T11 sequence: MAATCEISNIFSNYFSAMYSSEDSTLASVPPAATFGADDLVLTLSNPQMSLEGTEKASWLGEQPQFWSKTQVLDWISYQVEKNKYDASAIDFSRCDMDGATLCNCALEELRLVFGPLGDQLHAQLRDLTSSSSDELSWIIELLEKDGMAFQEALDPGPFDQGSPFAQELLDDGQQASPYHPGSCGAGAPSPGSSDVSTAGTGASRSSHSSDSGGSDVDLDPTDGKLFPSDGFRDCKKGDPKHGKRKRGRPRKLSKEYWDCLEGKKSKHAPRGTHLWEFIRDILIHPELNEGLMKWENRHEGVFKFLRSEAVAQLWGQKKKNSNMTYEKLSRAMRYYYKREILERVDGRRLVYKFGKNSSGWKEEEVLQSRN
To be noted: protein: recombinant; tags: N-terminal GST; dsDNA, one strand shown. Put shortly:
as §1

The target in the next test is CRX (Homo sapiens, UniProt O43186 1-299). To be noted: protein: recombinant; tags: N-terminal GST; dsDNA, one strand shown. In short, it runs like this:
as §1

The next test addresses ETV1 (Homo sapiens, UniProt P50549 1-477). The conditions noted are these: protein: recombinant; tags: N-terminal GST; dsDNA, one strand shown. Put shortly:
as §1

Sequence of ELF1 (P32519 whole entry): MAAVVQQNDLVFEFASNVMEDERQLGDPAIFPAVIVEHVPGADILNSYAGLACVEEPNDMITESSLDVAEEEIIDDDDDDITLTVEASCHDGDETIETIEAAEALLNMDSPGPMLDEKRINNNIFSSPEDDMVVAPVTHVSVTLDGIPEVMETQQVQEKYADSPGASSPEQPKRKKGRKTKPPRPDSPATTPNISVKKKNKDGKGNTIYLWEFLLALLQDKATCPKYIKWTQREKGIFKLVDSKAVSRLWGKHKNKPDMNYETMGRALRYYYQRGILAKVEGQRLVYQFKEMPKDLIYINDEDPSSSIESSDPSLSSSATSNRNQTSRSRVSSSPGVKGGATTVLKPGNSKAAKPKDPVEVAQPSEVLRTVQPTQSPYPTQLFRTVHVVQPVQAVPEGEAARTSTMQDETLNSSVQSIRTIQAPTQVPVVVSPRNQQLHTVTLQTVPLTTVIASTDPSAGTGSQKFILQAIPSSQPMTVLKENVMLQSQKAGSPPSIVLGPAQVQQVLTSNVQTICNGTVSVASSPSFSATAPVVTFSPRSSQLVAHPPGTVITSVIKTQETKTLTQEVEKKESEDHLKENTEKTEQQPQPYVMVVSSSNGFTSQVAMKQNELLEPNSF
Sequence of ELF4 (Q99607 whole entry): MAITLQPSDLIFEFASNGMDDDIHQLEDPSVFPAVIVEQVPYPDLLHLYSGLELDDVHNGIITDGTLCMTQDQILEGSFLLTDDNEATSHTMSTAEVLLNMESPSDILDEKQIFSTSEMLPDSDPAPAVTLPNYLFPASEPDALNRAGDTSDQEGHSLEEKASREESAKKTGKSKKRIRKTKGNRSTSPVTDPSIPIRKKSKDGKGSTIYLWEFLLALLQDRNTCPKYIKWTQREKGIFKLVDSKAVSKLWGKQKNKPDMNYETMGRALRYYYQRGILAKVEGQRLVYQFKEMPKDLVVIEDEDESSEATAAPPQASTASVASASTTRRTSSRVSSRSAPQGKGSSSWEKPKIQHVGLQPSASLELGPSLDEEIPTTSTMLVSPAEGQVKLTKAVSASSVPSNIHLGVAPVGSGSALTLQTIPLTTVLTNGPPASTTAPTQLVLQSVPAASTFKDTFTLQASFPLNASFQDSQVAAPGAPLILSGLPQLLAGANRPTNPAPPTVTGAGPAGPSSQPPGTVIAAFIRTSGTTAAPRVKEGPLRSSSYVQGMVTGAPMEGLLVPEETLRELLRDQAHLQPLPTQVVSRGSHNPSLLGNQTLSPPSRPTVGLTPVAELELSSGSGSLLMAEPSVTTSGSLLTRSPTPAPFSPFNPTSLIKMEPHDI
Sequence of SPIB (Q01892 whole entry): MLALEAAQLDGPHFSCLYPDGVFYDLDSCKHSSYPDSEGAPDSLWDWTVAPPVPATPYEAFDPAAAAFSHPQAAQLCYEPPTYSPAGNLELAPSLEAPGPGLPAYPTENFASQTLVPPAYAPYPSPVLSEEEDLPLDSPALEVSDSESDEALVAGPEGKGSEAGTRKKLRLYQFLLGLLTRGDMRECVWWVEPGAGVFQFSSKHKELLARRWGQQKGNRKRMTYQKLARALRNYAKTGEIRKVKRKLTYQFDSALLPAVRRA
Sequence of ETV5 (P41161 whole entry): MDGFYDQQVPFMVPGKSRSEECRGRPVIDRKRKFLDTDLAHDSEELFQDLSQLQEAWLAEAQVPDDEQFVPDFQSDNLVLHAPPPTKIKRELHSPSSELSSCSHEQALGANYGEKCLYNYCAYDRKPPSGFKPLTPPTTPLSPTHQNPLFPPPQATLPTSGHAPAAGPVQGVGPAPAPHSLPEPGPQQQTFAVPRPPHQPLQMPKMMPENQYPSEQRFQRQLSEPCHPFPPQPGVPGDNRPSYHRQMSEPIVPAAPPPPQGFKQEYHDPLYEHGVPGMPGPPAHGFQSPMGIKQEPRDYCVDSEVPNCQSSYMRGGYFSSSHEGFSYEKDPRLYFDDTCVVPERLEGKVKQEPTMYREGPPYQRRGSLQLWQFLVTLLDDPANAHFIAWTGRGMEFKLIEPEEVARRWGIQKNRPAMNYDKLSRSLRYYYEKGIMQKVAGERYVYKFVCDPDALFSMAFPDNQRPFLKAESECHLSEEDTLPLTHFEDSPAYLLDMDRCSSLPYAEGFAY
Sequence of ETV1 (P50549 whole entry): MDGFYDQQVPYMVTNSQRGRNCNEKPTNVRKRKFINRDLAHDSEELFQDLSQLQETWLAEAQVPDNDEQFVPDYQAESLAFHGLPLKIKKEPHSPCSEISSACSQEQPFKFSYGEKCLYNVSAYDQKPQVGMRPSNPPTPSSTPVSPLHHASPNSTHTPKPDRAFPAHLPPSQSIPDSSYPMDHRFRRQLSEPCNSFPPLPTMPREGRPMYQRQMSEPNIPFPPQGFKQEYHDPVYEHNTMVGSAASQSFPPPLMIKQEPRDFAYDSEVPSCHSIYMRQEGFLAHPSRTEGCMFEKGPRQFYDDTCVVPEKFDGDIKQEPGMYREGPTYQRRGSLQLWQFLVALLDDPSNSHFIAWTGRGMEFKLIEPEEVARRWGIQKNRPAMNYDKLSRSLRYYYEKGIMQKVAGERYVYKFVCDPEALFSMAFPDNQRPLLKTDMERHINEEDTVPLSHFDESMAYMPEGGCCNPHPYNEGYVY
Sequence of CRX (O43186 whole entry): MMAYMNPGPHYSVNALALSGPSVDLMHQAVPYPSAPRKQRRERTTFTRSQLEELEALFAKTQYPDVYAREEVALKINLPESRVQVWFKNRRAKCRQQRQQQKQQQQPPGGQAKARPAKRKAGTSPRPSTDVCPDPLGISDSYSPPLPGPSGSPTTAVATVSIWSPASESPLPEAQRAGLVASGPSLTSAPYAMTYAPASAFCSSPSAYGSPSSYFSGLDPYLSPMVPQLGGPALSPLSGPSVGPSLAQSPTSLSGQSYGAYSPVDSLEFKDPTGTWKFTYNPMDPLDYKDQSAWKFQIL
Sequence of HSF1 (Q00613 whole entry): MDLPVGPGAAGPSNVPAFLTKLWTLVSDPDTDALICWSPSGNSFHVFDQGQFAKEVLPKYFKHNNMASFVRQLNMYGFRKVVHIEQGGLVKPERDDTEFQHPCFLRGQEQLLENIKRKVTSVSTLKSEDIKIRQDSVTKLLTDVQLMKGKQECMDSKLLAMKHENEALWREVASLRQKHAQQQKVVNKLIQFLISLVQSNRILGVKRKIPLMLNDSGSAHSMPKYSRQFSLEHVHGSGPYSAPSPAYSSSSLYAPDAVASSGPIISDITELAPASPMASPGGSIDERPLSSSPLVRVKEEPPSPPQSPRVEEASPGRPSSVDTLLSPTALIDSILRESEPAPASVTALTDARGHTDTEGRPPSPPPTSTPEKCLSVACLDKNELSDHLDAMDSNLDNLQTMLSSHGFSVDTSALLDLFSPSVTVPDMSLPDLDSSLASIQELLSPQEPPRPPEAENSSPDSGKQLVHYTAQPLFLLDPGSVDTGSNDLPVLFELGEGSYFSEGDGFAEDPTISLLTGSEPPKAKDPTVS

As for ATTGCC, the binding signal in the test with FLI1 was 1.28 fold enrichment (6-mer frequency, TF over GST control); in the test with ELK1, 1.27 fold enrichment (6-mer frequency, TF over GST control); with GABPA, 1.28 fold enrichment (6-mer frequency, TF over GST control); in the test with ERG it was 1.14 fold enrichment (6-mer frequency, TF over GST control); with ELF1, 1.21 fold enrichment (6-mer frequency, TF over GST control); with EHF, 1.24 fold enrichment (6-mer frequency, TF over GST control). Further, the binding signal in the test with SPI1 is 1.15 fold enrichment (6-mer frequency, TF over GST control); with SPIB, 1.26 fold enrichment (6-mer frequency, TF over GST control); with ELK3, 1.15 fold enrichment (6-mer frequency, TF over GST control); with FEV, 1.25 fold enrichment (6-mer frequency, TF over GST control); with ETV5, 1.28 fold enrichment (6-mer frequency, TF over GST control); with HSF1, 1.09 fold enrichment (6-mer frequency, TF over GST control). For the same sequence, the binding signal in the test with SPIC is 1.29 fold enrichment (6-mer frequency, TF over GST control); with ELF4, 1.3 fold enrichment (6-mer frequency, TF over GST control); in the test with ELK4, 1.14 fold enrichment (6-mer frequency, TF over GST control); in the test with ETV2, 1.12 fold enrichment (6-mer frequency, TF over GST control); with ELF3 it was 1.24 fold enrichment (6-mer frequency, TF over GST control); with CRX, 1.09 fold enrichment (6-mer frequency, TF over GST control). The binding signal with ETV1 was 1.2 fold enrichment (6-mer frequency, TF over GST control).
